Only some compounds are listed: those with a hit (about 2.1% of all), similar ones and a draw of the others.
Platelet DG rel = inhibitors of platelet dense granule secretion, primary screen, cell-based, MLPCN, human platelets; human platelet-rich plasma, SFLLRN dense granule ATP release, luminescence; inhibition, %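 (compounds screened at 7.5 µM in platelet-rich plasma)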; 300,000 tested, 0.22% active;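 active = mean replicate score, as percent of positive control, at or above 50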
Wee1 stabilizer = Wee1 degradation inhibitors, primary screen, cell-based, HeLa, Wee1K328M-luciferase, luminescence; HeLa Luc-Wee1K328M stability; 100% = proteasome inhibitor MG132 effect; reporter increase, % at 5 µM; 220,000 tested, 1.2% active;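 active = activation above the mean of all tested compounds plus 3 SD, set per screening run, cut at about 8.8% in these data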;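 note: cells exposed to compound for 20 h before luminescence read; 0% = DMSO alone and 100% = MG132 at 30 µM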
aSyn UTR inh = MLPCN primary screen, SNCA 5' untranslated region; alpha-synuclein 5'UTR reporter, inhibitor activity; inhibition, % (tested at 7.5 µM); 300,000 tested, 0.82% active; in the data active = inhibition above about 60%;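 note: H4 neuroglioblastoma cells stably carrying SNCA 5'UTR luciferase fusion; 0% = DMSO wells and 100% = positive control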
HIF activator = HIF pathway transcriptional activators, primary screen, cell-based, U2OS HRE-luciferase, luminescence; U2OS HRE-luciferase reporter; normalized: DMSO 0%, desferrioxamine 100%; activation, % at 7.5 µM (by protocol); 300,000 tested, 0.32% active;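 active = mean activation of at least 10% of the iron chelator positive control signal, with at least half of replicates also reaching 10%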
KLF5 inhibitor = KLF5 expression inhibitors, primary screen, DLD-1 cells, luminescence. DLD-1 KLF5 promoter-luciferase reporter. inhibition, % at 5 µM. 290,000 tested, 0.23% active. AID 1700, 2009;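 active = inhibition above a per-plate limit of that plate's mean compound inhibition plus 3 SD, cut at about 60% in these data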;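 note: 0% = DMSO wells and 100% = LY294002 at 200 µM; higher means less KLF5 promoter-driven luciferase light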
Wee1 stab conf = Wee1 degradation inhibitors, confirmation, cell-based, HeLa, Wee1K328M-luciferase, luminescence, triplicate | shares compounds with Wee1 stabilizer | HeLa Luc-Wee1K328M degradation; vehicle 0%, proteasome-blocked wells 100% | activation, % at 5 µM | 1,100 tested, 4% active | AID 1410, 2008; in the data active = activation above about 8.9%
An asterisk follows results filed as active; ? = inconclusive; · = no result shown.

SMILES	Platelet DG rel	Wee1 stabilizer	aSyn UTR inh	HIF activator	KLF5 inhibitor	Wee1 stab conf
CCCCc1c(C)nc(Nc2ccc(OC)cc2)[nH]c1=O	-3	18*	-14	1	-5	-1
C/C(=N\N=c1/sc2ccccc2n1C)c1ccc(N2CCOCC2)cc1	9	14*	-132	9	-12	1
Cc1cc(C)nc(NS(=O)(=O)c2ccc(N/C=C/C(=O)c3ccc(Cl)cc3)cc2)n1	4	14*	20	0	-8	0
CCCCN1C(C)=CC(=C2C(=O)c3ccccc3C2=O)C=C1C	11	2	46	0	-104	·
O=C(COC(=O)/C=C/c1ccccc1)Nc1ccc(Cl)cn1	-33	·	-6	0	·	·
CCOC(=O)C1=C(O)C(=O)N(Cc2ccc(C(C)(C)C)cc2)CC1	0	14*	-5	0	-14	1
CN(C)c1ccc(-c2nnc(-c3cccs3)o2)cc1	3	15*	82*	-4	-98	-1
COC(=O)CC1=NN(c2ccc(OC)cc2)C(=O)C1	-4	12*	-7	0	-8	2
O=C(CSc1nnc(NC(=O)c2ccccc2F)s1)NCc1ccco1	-9	·	-80	2	-174	·
COc1ccccc1N(C)S(=O)(=O)c1ccc(C(=O)OCC(=O)Nc2ccccc2F)cc1	-1	11*	19	0	-39	·
Cc1nnc(NC(=O)Cn2cnc3c2c(=O)n(C)c(=O)n3C)s1	-4	12*	-2	-1	-4	0
O=Nc1c2cc(-c3ccccc3)[nH]nc-2c2ccccc12	?	6	37	1	-55	·
CCCCC(C(=O)NC1CCCC1)N(C(=O)c1snc(C(N)=O)c1N)c1ccc(OCC)cc1 (centres undefined)	-5	·	22	0	13	·
CCOC(=O)N1CCN(C(=O)CSc2nc3ccccc3c(=O)n2-c2ccccc2)CC1	-2	11*	11	0	8	4
COc1ccc(/C=N/n2nnnc2N)c(OC)c1	3	·	-37	-1	-50	·
COc1ccccc1N1CCN(C(=O)c2ccc(S(=O)(=O)N3CCCCCC3)cc2)CC1	1	11*	10	0	12	0
CC(=O)c1c(C)[nH]c(C(=O)NCc2ccco2)c1C	-1	12*	9	0	-27	4
CCC(=O)NC(=S)Nc1ccc(NC(=O)c2ccccc2[N+](=O)[O-])cc1	-2	-2	0	2	-14	·
COc1cc(C2=NOC(C(=O)NCc3cccs3)C2)cc(OC)c1OC (centres undefined)	2	11*	24	0	42	15*
O=C(NCc1ccco1)c1cccs1	9	8	-4	0	1	·
O=C(NCc1csc(-c2ccccc2)n1)c1cc(F)cc2c1OCOC2	-3	15*	-113	1	-73	0
Cc1nc([N+](=O)[O-])c(Br)n1Cc1ccc(Cl)c(Cl)c1	-5	-1	-44	?	9	·
Cc1nc(-c2ccccc2)sc1-c1ccnn1C	0	18*	-111	2	-76	5
N#Cc1ccccc1OCC(=O)NC(=O)NCc1ccccc1	-5	15*	-11	1	-47	-2
COc1ccc(C2=NN(C(=O)CN3CCCCC3)C(c3ccc(OC)cc3)C2)cc1 (centres undefined)	3	13*	-18	0	-13	3
SMILES	Platelet DG rel	Wee1 stabilizer	aSyn UTR inh	HIF activator	KLF5 inhibitor	Wee1 stab conf
COC(=O)c1sccc1NC(=O)Nc1ccc(C(C)=O)cc1	·	·	·	·	-50	·
Cc1ccc(NC(=O)C(c2ccccc2)c2ccccc2)c(O)c1	5	·	1	0	1	·
COc1ccc(C2=CC(=O)N(Nc3ccccc3)C2=O)cc1	11	2	-19	0	-27	·
CC(=O)Nc1ccc(NC(=O)C(=O)NCC(c2ccco2)N2CCc3ccccc32)cc1 (centres undefined)	0	·	10	0	·	·
CSc1ccc(-c2nnn(CC(=O)NCc3ccccc3)n2)cc1	1	-1	-1	0	-7	·
O=C(CSc1nc(=O)n2ccccc2n1)N1CCN(c2ccccc2)CC1	-30	·	-2	0	·	·
